Vaccinia Venus = inhibitors of vaccinia virus (Venus reporter); Vaccinia virus Venus reporter expression, fluorescence; Potency, µM (titrated, usually from 36.5 µM), for inactives: at the top dose activity change, negative = inhibition, usual class: inhibitors; 0.46% of 330,000 active; AID 720580; calls by dose curve; tested in A549 cells; also: % is scaled to controls: 0 for no effect and ±100 for the full control effect; nearly all actives have a fitted effect of over 30% in size
AmpC no deterg = AmpC beta-lactamase inhibition without detergent; P00811; AmpC nitrocefin hydrolysis, absorbance 480 nm, 0.0001% Triton; Potency, µM (titrated, usually from 57.1 µM), for the others: at the top dose activity change, negative = inhibition, most hits filed as inhibitors; 0.52% of 330,000 active;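 also: plate controls were no compound for no effect and no enzyme for full effect; nearly all actives have a fitted effect of over 20% in size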
Target sequence (P00811 whole entry, looked up): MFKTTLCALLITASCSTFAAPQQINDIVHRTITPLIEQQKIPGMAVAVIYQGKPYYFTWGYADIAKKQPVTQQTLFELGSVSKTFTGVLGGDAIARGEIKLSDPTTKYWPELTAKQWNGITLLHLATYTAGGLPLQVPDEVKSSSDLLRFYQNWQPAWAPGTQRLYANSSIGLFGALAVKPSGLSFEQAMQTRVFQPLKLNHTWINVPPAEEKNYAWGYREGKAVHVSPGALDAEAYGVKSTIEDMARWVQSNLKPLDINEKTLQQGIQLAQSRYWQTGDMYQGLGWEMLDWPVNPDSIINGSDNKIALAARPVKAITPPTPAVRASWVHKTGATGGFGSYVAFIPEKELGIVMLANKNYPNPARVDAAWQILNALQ
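AmpC (5.3 nM in the dispensed reagent) in 20 mM phosphate pH 7.0 with 0.01% (detergent screen) or 0.0001% Triton X-100 was preincubated with compounds for 15 min at room temperature. Nitrocefin was then added from an 800 uM solution, and hydrolysis was followed at 480 nm.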
AmpC inh detg = inhibitors of E. coli AmpC beta-lactamase with detergent; P00811; 0.041% of 370,000 active; AmpC hydrolysis of nitrocefin, absorbance 480 nm, 0.01% Triton; Potency, µM (titrated, usually from 114 µM), for inactives: top-dose activity change, negative = inhibition, actives largely listed as inhibitors;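 also: 0% = no-compound wells and -100% = no-enzyme wells; nearly all actives have a fitted effect of over 25% in size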
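AmpC (5.3 nM in the dispensed reagent) in 20 mM phosphate pH 7.0 with 0.01% (detergent screen) or 0.0001% Triton X-100 was preincubated with compounds for 15 min at room temperature. Nitrocefin was then added from an 800 uM solution, and hydrolysis was followed at 480 nm.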
SARS PLpro yeast = blocks SARS-CoV papain-like protease in a yeast assay; Potency, µM (highest dose often 32.9 µM), for the others: at the top dose activity, positive = growth rescue, actives largely listed as activators; 0.19% of 330,000 active; S. cerevisiae expressing SARS-CoV PLpro, growth rescue; AID 485353; calls by dose curve; also: 0% is about no effect; nearly all actives have a fitted effect of over 55% in size
Vaccinia mCherry = vaccinia inhibition (mCherry reporter); Vaccinia virus mCherry reporter infection, fluorescence; Potency, µM (top dose mostly 36.5 µM), inactives show top-dose activity change, negative = inhibition, actives largely listed as inhibitors; 0.63% of 310,000 active; AID 720579; calls by dose curve; tested in A549 cells; also: % is scaled to controls: 0 for no effect and ±100 for the full control effect; nearly all actives have a fitted effect of over 35% in size
Numbers without * were called inactive; i = inactive; ? = inconclusive; / = no result given; ! = a repeat was not active; [ ] = dose if it differs, or a comment. In the library only some 1.3% were active in any assay of this set; here they are far more common. Unless noted, calls follow the shape of the dose curve; as a rule, active = well fitted curve in the direction sought with a large enough effect; inconclusive = small, poorly fitted or top-dose-only effect, or another doubt; inactive = no such curve, though single readings can be large; an effect the other way counts as inactive or inconclusive. Potency is read from the fitted curve at half-maximal effect.

SMILES	Vaccinia Venus	AmpC no deterg	AmpC inh detg	SARS PLpro yeast	Vaccinia mCherry
COC(=O)[C@@H]1C[C@@H](NC(=O)c2cccc3c(C)c(C)[nH]c23)CN1Cc1cccc2ccccc12	16%	/	/	/	7%
O=C1NC(=O)C(=Cc2ccccc2[N+](=O)[O-])C(=O)N1	3%	/	/	/	0%
CCOC(=O)N1CCN(S(=O)(=O)c2ccc(C(=O)N(CCN(CC)CC)c3nc4c(C)cccc4s3)cc2)CC1	-10%	1%	5%	-3%	-23%
O=C1NC2C(O)C(O)C(O)C(O)C2c2cc3c(c(O)c21)OCO3 (configuration not stated)	0.28µM*	/	/	/	2.2µM*
Cn1c2cc(Br)sc2c2cnn(Cc3c(F)cccc3Cl)c(=O)c21	/	-24%	-11%	-3%	/
CSc1ccc(/C=N/N2CCN(Cc3ccc(C)cc3C)CC2)cc1	-25%	-11%	3%	-2%	-26%
c1ccc(CNc2ccc3c(c2)ncn3C2CCCCC2)nc1	2%	7.1µM*	?	-2%	-4%
CCN(CC)CCCn1c(=S)[nH]c2cc(Cl)ccc2c1=O	/	28µM*	?	0%	/
O=S(=O)(c1ccc(NC(=S)NCCC(c2ccccc2)c2ccccc2)cc1)N1CCOCC1	11µM*	-31%	?	13%	10µM*
Cc1cc(Sc2nc(NC(C)C)nc(NC(C)C)n2)nc(Cl)n1	?	2%	3%	1%	7.9µM*
CCCCN(CCCC)S(=O)(=O)c1ccc(NC(=O)c2ccc([N+](=O)[O-])cc2Cl)cc1	?	-30%	-3%	-9%	?
O=C1CC(NCc2cccs2)C(=O)N1c1ccc(Cl)cc1 (configuration not stated)	-11%	-23%	?	-12%	/
COc1ccc(-c2cc(CNC(=O)CCl)on2)cc1	8.9µM*	-12%	?	7%	/
COc1ccc(-c2nc3nc(C)cc(Nc4cccc(C(F)(F)F)c4)n3n2)cc1	-9%	-13%	-2%	0%	-1%
COc1ccc(-c2ccnc(-n3ncc(C(=O)NCc4ccon4)c3C3CC3)n2)cc1F	?	/	/	/	-15%
CCCCSc1nc2c(cnn2-c2ccc(F)cc2)c(=O)[nH]1	-13%	40µM*	?	8%	-11%
COC(=O)c1cc(CNC(=O)c2cccc(F)c2)cc(NC(=O)c2ccccc2OC)c1	-1%	/	/	/	-5%
O=C(C[n+]1cccc(I)c1)c1ccc(F)cc1	-13%	/	/	/	-7%
Cn1nccc1C(=O)NCC1CCC2(CCN(Cc3cccc4ncccc34)CC2)O1 (configuration not stated)	1%	/	/	/	-4%
Oc1c(Cl)cc(Cl)cc1/C=N/Nc1ncc(Br)cn1	?	-25%	-5%	-2%	1.6µM*
Cc1cc(C)c2c(=O)n(CC(=O)N3CCC(Cc4ccccc4)CC3)sc2n1	/	-12%	?	-87%	/
CC(C)C(=O)Nc1ncc(Cc2ccccc2Cl)s1	-14%	-13%	6%	0%	-3%
CC(=O)Nc1ccc(NS(=O)(=O)c2ccc3[nH]c4c(c3c2)CCCCC4)cc1	7.9µM*	/	13%	/	?
CC(C)C(=O)Nc1nc2cc3c(cc2s1)OCO3	-4%	10µM*	?	-10%	?
O=[N+]([O-])c1ccc(/C=N/n2c(CO)nc3ccccc32)s1	4µM*	-15%	2%	-10%	5µM*
SMILES	Vaccinia Venus	AmpC no deterg	AmpC inh detg	SARS PLpro yeast	Vaccinia mCherry
C=CS(=O)(=O)N(Cc1ccc(Cl)c(Cl)c1)C[C@@H](O)CO	0.05µM*	3%	/	7%	0.28µM*
O=c1[nH]c(=S)n(C2CC2)c(O)c1/C=N/Nc1cccc2ccccc12	40%	-24%	-1%	-6%	i
O=C1CCC[C@@H]2[C@@H](Cc3ccccc3)[C@@H](Nc3ccccc3)C[C@@H]3CCN1[C@@H]32	-9%	/	/	/	i
CCOC(=O)C1=C(C)Nc2ccccc2N=C1NC(=O)C(c1ccccc1)c1ccccc1	1%	28µM*	-4%	0%	6%
Nc1ncnc2c1c(I)cn2C1OC(CO)C(O)C1O (configuration not stated)	?	/	/	/	16µM*!
Cc1ccccc1OCc1n(CC(=O)OC2CC(C)CCC2C(C)C)c2ccccc2[n+]1C (configuration not stated)	11µM*	222%	?	-12%	?
O=C1NC2C(=CC(O)C(O)C2O)c2cc3c(c(O)c21)OCO3 (configuration not stated)	0.1µM*	/	/	/	8.9µM*
Cc1cc(C)c(C#N)c(SCCS(=O)(=O)c2ccc(C(C)(C)C)cc2)n1	4.5µM*	-44%	-7%	-1%	3.5µM*
COC(=O)c1ccc(CNC(=O)c2cc(S(=O)(=O)NCc3ccccc3)ccc2C)cc1	-19%	/	/	/	?
CCN(CC)c1ccc(/C=N/NC(=O)c2ccoc2C)c(O)c1	?	-32%	-2%	15%	1.1µM*
O=S1(=O)N[C@H](Cc2ccccc2)COc2cc(N3CCN(Cc4ccccc4F)CC3)ccc21	-2%	/	/	/	i
O=[N+]([O-])c1ccc(/C=N/n2cnc3ccccc32)s1	6.3µM*	-17%	-12%	-64%	5µM*
CC(C)N=C(NS(=O)(=O)c1ccccc1)C(Cl)(Cl)Cl	11µM*	?	1%	-29%	14µM*
CN1CCN(C(=O)CC2(CC(=O)O)CCCC2)CC1	1%	-41%	?	-1%	-1%
Cc1ccc(C(=O)NCCc2csc(C)n2)cc1	-2%	-5%	?	1%	-2%
CCn1c2ccccc2c2cc(NC(=O)COC(=O)c3cc(S(N)(=O)=O)c(Cl)cc3Cl)ccc21	?	?	1%	1%	11µM*
O=C1CSC(=S)N1N=Cc1c(O)ccc2ccccc12	44%	/	/	/	-4%

High-throughput results (PubChem)
